Source: PubChem BioAssay (National Center for Advancing Translational Sciences (NCATS))
Tau fluor counter: Counterscreen qHTS for Inhibitors of Tau Fibril Formation, Fluorescence Polarization | 280,000 tested, 0.93% active | Potency, µM (doses to about 57.7 µM), without a hit: at the top dose activity change, negative = decrease | tau K18 P301L Alexa594 fluorescence, heparin fibrillization | AID 1463, 2008; further: nearly all actives have a fitted effect of over 55% in size
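Human tau K18 P301L (15 uM unlabeled, 0.24 uM Alexa 594-labeled) in 100 mM sodium acetate pH 7 with 20 uM heparin, 6 hr at 37 C. ThT 30 uM added, 1 hr ambient; Alexa 594 FP and total fluorescence read at 555/632 nm.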
KDM4E inh: qHTS Assay for Inhibitors of Human Jumonji Domain Containing 2E (JMJD2E); Potency, µM (highest dose often 57.1 µM), for inactives: top-dose activity change, negative = inhibition, actives largely listed as inhibitors; 230,000 tested, 1.6% active; JMJD2E catalytic domain, FDH-coupled NADH fluorescence (FDH is formaldehyde dehydrogenase);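 further: 0% = wells with enzyme and -100% = buffer wells without enzyme; nearly all actives have a fitted effect of over 50% in size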
TR SRC2 fluor cs: Total Fluorescence Counterscreen for Inhibitors of the Interaction of Thyroid Hormone Receptor and Steroid Receptor Coregulator 2; TRb/SRC2 Texas Red total fluorescence interference; Potency, µM (titrated, usually from 106 µM), without a hit: top-dose fluorescence change, negative = quenching; 280,000 tested, 0.29% active; active means well fitted curve in either direction with a large enough effect; inconclusive means small, poorly fitted or top-dose-only effect
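Human TRb ligand-binding domain at 0.6 uM with 20 nM Texas Red SRC2 peptide in Tris buffer containing 1 uM T3 and 5% DMSO, incubated with compound 5 h at ambient temperature. Total fluorescence (555/632 nm) calculated as parallel + 2 × perpendicular.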
Tau fibril FP: qHTS for Inhibitors of Tau Fibril Formation, Fluorescence Polarization | K18 P301L tau heparin fibrillization, Alexa594 FP, 6 h | AID 1468, 2008 | Potency, µM (top dose mostly 57.7 µM), for the others: at the highest dose activity, negative = inhibition, hits mostly inhibitors | Microtubule-associated protein tau (Homo sapiens), P10636 | 280,000 tested, 0.39% active; further: nearly all actives have a fitted effect of over 55% in size
Target sequence (P10636 561-689 P618L limits assumed): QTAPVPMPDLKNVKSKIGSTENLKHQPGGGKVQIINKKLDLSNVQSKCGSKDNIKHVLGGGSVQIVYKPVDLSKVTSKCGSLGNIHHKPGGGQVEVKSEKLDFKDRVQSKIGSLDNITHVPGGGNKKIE
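K18 P301L tau (15 uM unlabeled/0.24 uM Alexa 594-labeled, final) + compound + heparin 20 uM final; 100 mM NaOAc pH 7; 6 hr 37 C; ThT 30 uM final added, 1 hr RT; FP ex 555/em 632 nm.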
TRb SRC2 PPI: qHTS for Inhibitors of the Interaction of Thyroid Hormone Receptor and Steroid Receptor Coregulator 2; Thyroid hormone receptor beta (Homo sapiens), P10828; TRbeta-SRC2 peptide binding, fluorescence polarization; receptor liganded with 1 µM T3; Potency, µM (top dose mostly 106 µM), without a hit: top-dose activity change, negative = inhibition, most hits filed as inhibitors; 280,000 tested, 0.065% active;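 further: plate controls were bound peptide for no effect and peptide without receptor for full effect; nearly all actives have a fitted effect of over 50% in size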
Target sequence (P10828 whole entry, looked up): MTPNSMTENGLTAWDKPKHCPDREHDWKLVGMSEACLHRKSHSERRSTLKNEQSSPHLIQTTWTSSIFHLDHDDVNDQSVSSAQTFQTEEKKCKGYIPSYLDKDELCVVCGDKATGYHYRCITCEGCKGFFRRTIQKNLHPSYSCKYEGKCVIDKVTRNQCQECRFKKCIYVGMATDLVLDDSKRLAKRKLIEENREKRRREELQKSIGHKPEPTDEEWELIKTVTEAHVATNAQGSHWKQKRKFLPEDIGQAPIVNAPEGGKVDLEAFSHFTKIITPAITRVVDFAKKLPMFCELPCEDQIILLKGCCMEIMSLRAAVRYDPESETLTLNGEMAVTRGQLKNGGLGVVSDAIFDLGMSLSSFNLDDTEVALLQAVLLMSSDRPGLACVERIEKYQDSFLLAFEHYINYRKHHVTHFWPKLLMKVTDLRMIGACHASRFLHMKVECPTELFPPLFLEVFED
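TRb LBD 0.6 uM + Texas Red SRC2 peptide 20 nM, 1 uM T3, Tris buffer w/ 5% DMSO; compound pinned, 5 h RT; FP read ex 555/em 632; normalized to unbound and bound controls.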
Tau fibril ThT: qHTS for Inhibitors of Tau Fibril Formation, Thioflavin T Binding; Microtubule-associated protein tau (Homo sapiens), P10636; recombinant tau K18 P301L (four-repeat tau fragment), heparin-induced fibrillization, ThT fluorescence; Potency, µM (doses to about 57.4 µM), for inactives: top-dose activity, negative = inhibition, most hits filed as inhibitors; 270,000 tested, 2.1% active; AID 1460, 2008; further: nearly all actives have a fitted effect of over 55% in size
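Tau K18 P301L fragment (15 uM unlabeled plus 0.24 uM Alexa 594-labeled) in 100 mM sodium acetate pH 7 with compound, fibrillization induced by 20 uM heparin for 6 hr at 37 C. Thioflavin T (30 uM) added, fluorescence read after 1 hr (ex 450, em 510 nm).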
Active calls of the source: *; ? = inconclusive; . = no result given; [ ] = remark or other dose. The list is not random: actives were taken first. Their share in the collection is about 3.5%. Unless noted, the call rests on the fitted dose curve; in most records, active means well fitted curve in the direction sought with a large enough effect; inconclusive means small, poorly fitted or top-dose-only effect, or another doubt; inactive means no such curve, though single readings can be large; an effect the other way counts as inactive or inconclusive. Unless noted, on the % scale 0 is the no-effect control and ±100 the full control effect; potency means the concentration at half of the fitted maximal effect.

SMILES	Tau fluor counter	KDM4E inh	TR SRC2 fluor cs	Tau fibril FP	TRb SRC2 PPI	Tau fibril ThT
O=C(Nc1nc(-c2ccccc2)cs1)c1ccccc1NS(=O)(=O)c1ccc(F)cc1	?	?	?	?	?	14µM*
O=C(/C=C/c1ccc(Cl)cc1Cl)Nc1cccc(S(=O)(=O)NC2=NCCC2)c1	?	-5%	-4%	?	1%	12%
Nc1nc(N)nc(-c2ccccc2)n1	6%	0%	-4%	3%	3%	5%
Cc1ccc2nc(/C(C#N)=C/c3ccc(-c4cccc(Cl)c4)o3)[nH]c2c1	?	.	3%	-3%	-3%	-18%
Nc1cccc2c1C(=O)N(CC(=O)NC13CC4CC(CC(C4)C1)C3)C2=O	-6%	?	-2%	-4%	7%	13%
COc1ccc(/C=C(/C(=O)c2ccc(Cl)cc2Cl)n2cncn2)cc1	-1%	-1%	0%	2%	0%	-10%
COc1ccc(CCNC(=O)CCCn2c(=O)c3ccccc3n(CC(=O)Nc3cc(Cl)ccc3C)c2=O)cc1OC	-12%	.	9%	?	6%	4%
O=C(NC(=S)Nc1cc(S(=O)(=O)N2CCOCC2)ccc1O)c1ccco1	-4%	5%	1%	-1%	-6%	-6%
COc1ccc(/C=C/C(=O)c2ccc3c4c(cccc24)CC3)cc1OC	8%	8%	-1%	3%	11%	8%
Cc1cc(=O)c2c(O)c3c(O)cc(O)c4c5c(O)cc(O)c6c(O)c7c(=O)cc(C)c8c1c2c(c34)c(c65)c78	4.5µM*[quencher]	.	14µM*[fluorescent]	?	13µM*	14µM*
CC(C)NC(=O)NC1C2CC3CC(C2)CC1C3 (stereo unspecified)	0%	-2%	-1%	-3%	-3%	3%
N=C1/C(=C\c2ccc(SCc3ccccc3)o2)C(=O)N=C2SC=NN12	-19%	1%	-2%	?	5%	8.9µM*
COc1cc(/C=C2\SC(=O)N(c3cccc(Cl)c3)C2=O)cc([N+](=O)[O-])c1O	?	-10%	-2%	2%	-1%	8.9µM*
CCc1ccc(NS(=O)(=O)c2ccc3[nH]cc(C(=O)NCc4ccc(C)cc4)c(=O)c3c2)cc1	?	.	1%	3.5µM*	5%	10%
CC(/C=C1\SC(=S)N(NC(=O)c2ccncc2)C1=O)=C\c1ccccc1	?	-20%	9%	-13%	25%	10µM*
Cc1ccc(N(C)C)cc1	.	.	-4%	.	0%	.
COc1ccc(NC(=O)CC2Sc3ncnn3C2=O)cc1 (stereo unspecified)	-11%	2µM*	0%	6%	1%	?
Cc1nc2c(O)cccc2c(=O)[nH]1	-8%	13µM*	-1%	0%	0%	-12%
O=Cc1ccc(-c2nc3ccccc3s2)o1	-2%	?	-5%	-9%	-2%	?
CO/N=C(\Cn1ncc(NC2CCCCC2)c(Br)c1=O)c1ccc(Cl)cc1	-6%	-5%	-3%	5%	1%	?
CN=c1scc(-c2ccc([N+](=O)[O-])cc2)n1/N=C/c1ccco1	-29%	14%	0%	-6%	4%	3.5µM*
C[C@@H]1CCC[C@H](C)N1Cc1nc(Cc2ccccc2Cl)no1	5%[2.34 µM]	7%	-4%	-7%	-5%	3%
COc1ccc(NC(=O)Nc2nc3c(s2)CCCC3)cc1	18µM*[quencher]	-5%	-1%	5%	0%	?
O=C1CSC(=Nc2ccc(Cl)cc2)N1Cc1ccco1	-3%	-7%	-5%	11%	0%	-8%
Cc1ccc(CCNS(=O)(=O)c2cnc[nH]2)cc1	5%	3%	0%	4%	-11%	4%
SMILES	Tau fluor counter	KDM4E inh	TR SRC2 fluor cs	Tau fibril FP	TRb SRC2 PPI	Tau fibril ThT
O=[N+]([O-])c1cc2oc3c(c2c(C=NCc2ccccc2)c1O)CCCC3	-11%	-9%	-9%	?	-3%	5µM*
CC(=O)c1cc(NC(=O)c2ccc([N+](=O)[O-])cc2)c(=O)oc1C	-16%	-7%	1%	?	3%	?
CC1=NN(c2ccccc2)C(=O)/C1=C\c1cc(C)n(-c2ccccc2)c1C	-26%	3%	-4%	-4%	-2%	7.9µM*
Cc1csc(CN(C)C(=O)CC2C(=O)NCCN2Cc2ccc(-c3ccccc3)cc2)n1 (stereo unspecified)	-12%	6%	-10%	-13%	4%	2%
CCCOc1ccc(/C(O)=C2\C(=O)C(=O)N(CCCN(C)C)C23C(=O)N(C)c2ccccc23)cc1 (stereo unspecified)	2%	5%	1%	3%	12%	2%
CCCCc1ccc(-n2nc3cc(C)c(NC(=O)c4ccc(C#N)cc4F)cc3n2)cc1	-1%	.	2%	-3%	-2%	-6%
COc1ccccc1/C=C/C(=O)Nc1ccc(N2CCOCC2)cc1	?	-16%	-3%	6%	-11%	2.5µM*
Cc1cccc(NC(=O)Cn2c(=O)n(Cc3ccccc3)c(=O)c3sc4ccccc4c32)c1	-29%	.	25µM*[quencher]	?	-28%[53 µM]	10%
Cn1cnnc1Sc1ccc(C(=O)OCC(=O)Nc2cc(Cl)cc(Cl)c2)cc1[N+](=O)[O-]	13µM*[quencher]	-1%	-4%	-4%	-7%	?
COc1ccc(-c2ccc(/C=C3/C(=N)N4C(C)=CSC4=NC3=O)o2)c([N+](=O)[O-])c1	?	-3%	-1%	-10%	1%	2.2µM*
CSc1nnc2n(C3CCCCC3)c(=O)c3c4c(sc3n12)CCCC4	-2%	8%	-1%	4%	-7%	-1%
Cc1ccc(/C=C/C(=O)Nn2cnnc2)cc1	-15%	3%	-2%	?	-3%	14µM*
CCOC(=O)c1cnc2c(N=Nc3ccccc3)c(N)nn2c1N	-11%	6%	-1%	0%	-8%	2.5µM*
Cc1cccc(C(=O)Nc2cccc(OC(=O)c3cccc(C)c3)c2)c1	?	-1%	1%	?	11%	-11%
Cc1cc2cc(C(c3nnnn3Cc3ccco3)N3CCc4ccccc4C3)c(=O)[nH]c2cc1C (stereo unspecified)	-24%	?	-3%	?	-3%	28µM*
